Calls of active or inactive are those of the source.

In PubChem BioAssay one finds composite z-score and z-score data, which are given here for eight molecules.

A short description of assay [1]: binders of probe aFSTL3 on microarray, primary screen, stem cell growth factor project, biochemical, small-molecule microarray, fluorescence 635/667 (AID 1064).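 Also: measures binding of the biotinylated anti-FSTL3 antibody to printed compounds.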 As to conditions: higher = more signal.
A short description of assay [2]: binders from COS7 lysate, DM2A8 probe, primary screen, torsin A project, cell lysate, small-molecule microarray, fluorescence 635/667 (AID 1065). As to conditions: higher = more signal, COS7 lysate expressing mutant human TOR1A.
Assay [3] is described as follows: binders of probe aFGF2 on microarray, primary screen, stem cell growth factor project, biochemical, small-molecule microarray, fluorescence 635/667 (AID 1067).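 Also: measures binding of biotinylated aFGF2 protein to printed compounds on slides; z-score merges feature fluorescence and signal-to-noise across triplicate slides.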 As to conditions: higher = more signal.
A short description of assay [4]: binders of probe aFGF10 on microarray, primary screen, stem cell growth factor project, biochemical, small-molecule microarray, fluorescence 635/667 (AID 1071).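 Also: score merges 667 nm spot intensity and signal to noise from triplicate slides.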 Conditions: higher = more signal.
For assay [5], the target named is Neurogenic locus notch homolog protein 2 (Homo sapiens) (UniProt Q04721). The assay can be described thus: Notch2 binders on small-molecule microarrays, primary screen, biochemical, small-molecule microarray, 635 nm fluorescence, stem cell growth factors (AID 1073). Conditions: Notch2 binding, higher = more signal.
Sequence of Neurogenic locus notch homolog protein 2 (Homo sapiens) (Q04721 whole entry, looked up, canonical isoform): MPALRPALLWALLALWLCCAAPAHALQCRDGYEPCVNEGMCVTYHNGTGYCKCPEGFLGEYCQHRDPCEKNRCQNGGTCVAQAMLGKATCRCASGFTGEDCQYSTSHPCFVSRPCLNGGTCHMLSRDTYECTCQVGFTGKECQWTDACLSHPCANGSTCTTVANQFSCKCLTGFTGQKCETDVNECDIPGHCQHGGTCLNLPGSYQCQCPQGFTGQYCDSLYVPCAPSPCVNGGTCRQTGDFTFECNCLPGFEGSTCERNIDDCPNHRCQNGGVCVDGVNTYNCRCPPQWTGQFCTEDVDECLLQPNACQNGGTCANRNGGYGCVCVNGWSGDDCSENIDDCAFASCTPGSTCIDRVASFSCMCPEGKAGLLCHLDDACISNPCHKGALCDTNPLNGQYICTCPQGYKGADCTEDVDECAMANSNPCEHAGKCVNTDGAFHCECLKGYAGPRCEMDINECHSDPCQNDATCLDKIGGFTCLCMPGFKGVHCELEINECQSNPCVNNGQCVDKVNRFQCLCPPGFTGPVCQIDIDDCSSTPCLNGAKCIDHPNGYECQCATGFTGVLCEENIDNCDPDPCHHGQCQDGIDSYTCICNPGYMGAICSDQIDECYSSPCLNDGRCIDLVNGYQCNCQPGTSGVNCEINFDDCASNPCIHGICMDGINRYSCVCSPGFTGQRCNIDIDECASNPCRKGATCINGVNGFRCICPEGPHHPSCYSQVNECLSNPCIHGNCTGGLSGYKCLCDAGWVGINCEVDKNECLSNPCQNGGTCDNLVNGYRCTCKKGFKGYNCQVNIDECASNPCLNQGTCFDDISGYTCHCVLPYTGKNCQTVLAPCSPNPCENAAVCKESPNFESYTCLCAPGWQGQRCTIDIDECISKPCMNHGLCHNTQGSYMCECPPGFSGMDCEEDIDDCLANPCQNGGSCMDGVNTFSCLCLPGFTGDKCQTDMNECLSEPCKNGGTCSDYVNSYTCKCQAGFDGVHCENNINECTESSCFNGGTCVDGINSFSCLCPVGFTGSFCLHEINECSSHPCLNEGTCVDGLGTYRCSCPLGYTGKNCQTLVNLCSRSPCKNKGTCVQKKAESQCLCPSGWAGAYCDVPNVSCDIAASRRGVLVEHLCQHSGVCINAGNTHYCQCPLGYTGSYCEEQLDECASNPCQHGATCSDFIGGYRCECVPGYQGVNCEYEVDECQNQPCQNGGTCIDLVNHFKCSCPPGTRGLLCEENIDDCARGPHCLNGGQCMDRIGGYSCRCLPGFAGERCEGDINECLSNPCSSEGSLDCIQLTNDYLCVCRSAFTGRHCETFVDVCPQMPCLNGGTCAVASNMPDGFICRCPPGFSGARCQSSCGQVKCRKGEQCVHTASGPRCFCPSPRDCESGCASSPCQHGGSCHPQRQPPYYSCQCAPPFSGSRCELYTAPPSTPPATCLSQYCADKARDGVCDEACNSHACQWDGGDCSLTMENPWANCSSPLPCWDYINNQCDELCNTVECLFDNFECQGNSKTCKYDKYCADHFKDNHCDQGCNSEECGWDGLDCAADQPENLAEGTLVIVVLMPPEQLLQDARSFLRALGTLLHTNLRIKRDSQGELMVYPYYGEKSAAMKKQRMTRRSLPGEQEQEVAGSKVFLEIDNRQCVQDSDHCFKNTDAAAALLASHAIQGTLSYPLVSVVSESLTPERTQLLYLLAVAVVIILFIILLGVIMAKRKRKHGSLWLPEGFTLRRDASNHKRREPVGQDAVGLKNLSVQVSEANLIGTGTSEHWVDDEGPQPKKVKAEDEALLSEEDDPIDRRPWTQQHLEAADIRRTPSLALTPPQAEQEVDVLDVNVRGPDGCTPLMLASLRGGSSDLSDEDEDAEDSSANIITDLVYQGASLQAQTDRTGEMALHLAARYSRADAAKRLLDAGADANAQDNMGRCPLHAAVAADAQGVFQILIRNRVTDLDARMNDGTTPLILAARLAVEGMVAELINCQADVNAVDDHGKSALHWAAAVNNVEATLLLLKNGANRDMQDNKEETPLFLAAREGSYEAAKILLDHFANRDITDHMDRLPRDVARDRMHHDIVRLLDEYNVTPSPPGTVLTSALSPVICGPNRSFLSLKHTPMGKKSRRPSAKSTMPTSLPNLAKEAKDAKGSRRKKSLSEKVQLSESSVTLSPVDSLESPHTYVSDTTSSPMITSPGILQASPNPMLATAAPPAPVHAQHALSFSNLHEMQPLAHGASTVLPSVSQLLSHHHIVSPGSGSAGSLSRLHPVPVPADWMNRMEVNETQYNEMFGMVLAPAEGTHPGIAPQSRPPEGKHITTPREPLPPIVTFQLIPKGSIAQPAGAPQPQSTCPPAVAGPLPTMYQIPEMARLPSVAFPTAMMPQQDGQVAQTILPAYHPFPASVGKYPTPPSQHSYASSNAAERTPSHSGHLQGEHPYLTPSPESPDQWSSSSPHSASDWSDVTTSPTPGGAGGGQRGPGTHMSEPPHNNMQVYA
Assay [6] deals with Pro-neuregulin-1, membrane-bound isoform (Homo sapiens) (UniProt Q02297). Kind of assay: NRG1 binders on small-molecule microarrays, primary screen, psychiatric disease protein project, biochemical, small-molecule microarray, fluorescence 635/667 (AID 1075).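 Also: score combines 667 nm spot fluorescence with signal to noise.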 As to conditions: NRG1 binding, 635 nm fluorescence, higher = more signal.
Sequence of Pro-neuregulin-1, membrane-bound isoform (Homo sapiens) (Q02297 whole entry, looked up, the tested form may be a part, canonical isoform): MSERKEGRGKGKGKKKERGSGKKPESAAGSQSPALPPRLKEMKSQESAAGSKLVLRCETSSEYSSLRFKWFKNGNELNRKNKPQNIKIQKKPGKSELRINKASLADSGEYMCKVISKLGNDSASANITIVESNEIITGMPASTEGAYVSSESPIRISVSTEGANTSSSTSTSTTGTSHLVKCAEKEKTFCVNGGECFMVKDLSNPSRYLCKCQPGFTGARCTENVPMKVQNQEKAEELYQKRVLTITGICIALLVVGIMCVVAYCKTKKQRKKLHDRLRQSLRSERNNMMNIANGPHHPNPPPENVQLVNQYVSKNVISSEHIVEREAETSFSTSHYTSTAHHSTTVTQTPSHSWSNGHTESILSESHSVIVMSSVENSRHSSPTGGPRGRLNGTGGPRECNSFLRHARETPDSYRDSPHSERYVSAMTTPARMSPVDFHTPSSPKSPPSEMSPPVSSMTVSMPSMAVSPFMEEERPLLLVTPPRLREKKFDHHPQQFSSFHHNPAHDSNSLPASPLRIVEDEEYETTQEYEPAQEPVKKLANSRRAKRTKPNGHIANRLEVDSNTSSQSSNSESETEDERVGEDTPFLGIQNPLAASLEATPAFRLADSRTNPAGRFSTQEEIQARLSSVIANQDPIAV
Assay [7] relates to Neuregulin-1 EGF-like domain. The assay can be described thus: binders of neuregulin-1 EGF-like domain, primary screen, biochemical, small-molecule microarray, 635 nm fluorescence (AID 1081).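 Also: binding of the protein to compounds printed on small-molecule microarray slides.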 Conditions: small-molecule microarray binding, higher = more signal.
Assay [8] in a line: FRG1 promoter luciferase signal modulators, primary screen, FRG1 inhibition for FSHD, cell-based, C2C12 myotubes, firefly/Renilla luciferase, luminescence (AID 1084). As to conditions: higher = more signal, called active from +8 up or from −8 down.
The nature of assay [9]: binders of probe aFST on microarray, primary screen, stem cell growth factor project, biochemical, small-molecule microarray, fluorescence 635/667 (AID 1086).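 Also: score merges 667 nm fluorescence with signal-to-noise of each printed compound spot.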 Conditions: higher = more signal.
Assay [10] can be described thus: binders of probe aHhip on microarray, primary screen, stem cell growth factor project, biochemical, small-molecule microarray, fluorescence 635/667 (AID 1087).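 Also: score merges spot fluorescence at 667nm with spot signal to noise ratio.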 Conditions: higher = more signal.

With `C=CCN1C(=O)[C@@]2(O[C@@H](CCO)[C@H]([Si](C)(C)c3ccc(OC)cc3)[C@H]2C)c2cc(NC(=O)c3ccc(OC)cc3)ccc21`, the composite z-score in [1] was -0.114; in assay [2], 0.612; in [3], -0.0739; in [4], -0.0379; in assay [5], 0.454; in assay [6], 0.213. The values for the composite z-score in assay [7], in [9] and in [10] were 0.949, 0.171 and -0.0003, respectively. For the same molecule, in assay [8], the z-score was -0.797 (inactive).

For `CC[C@@H]1C=C(C(=O)O)[C@H](c2ccco2)N1S(=O)(=O)c1ccc(C)cc1`, the composite z-score in [1] is 0.001; in assay [2], 0.0518; in [3], -0.0141; in assay [4], -0.214; in [5] it was -0.974; in assay [6] it was 0.179. Moreover, the composite z-score was 0.504 in [7], 0.545 in assay [9] and -0.0391 in [10]. The z-score in assay [8] was 0.0623 (inactive).

As to `CN(C)CCCC[C@@H]1NC(=O)[C@H]2C[C@@H](C(=O)NCCCCCNC(=O)CS)[C@@H](c3cccc(OCCO)c3)N2C1=O`, the composite z-score was -0.23 in assay [1]; 0.411 in [2]; -0.0785 in assay [3]; -0.0727 in assay [4]; -0.21 in [5]; 0.727 in assay [6]. The composite z-score is 1.27 in assay [7], 0.0184 in [9] and -0.305 in [10]. Moreover, in assay [8], the z-score was 0.498 (inactive).

On to `NCCCCCNC(=O)[C@@H]1C[C@@H]2C(=O)N[C@@H](Cc3ccccc3)C(=O)N2[C@@H]1c1cccc(OCCO)c1`, for which the composite z-score in [1] is 0.185; in assay [2], 0.291; in [3] it was -0.107; in [4], 0.106; in [5], 0.514; in assay [6] it was 1.32. The composite z-score in assay [7] was 1.08; in [9] it was -0.122; in [10], -0.0645. The z-score in assay [8] is 1.39 (inactive).

As for `COc1ccc(NN2C(C(O)c3ccc([N+](=O)[O-])cc3)C=CC3C(=O)N(C4CCCCC4)C(=O)C32)cc1` (stereo not given), the composite z-score in assay [1] was 0.091; in assay [2], -0.174; in assay [3], -0.0782; in [4], 0.389; in [5], 0.901; in [6], 0.348. Besides, the results for the composite z-score in [7], in assay [9] and in [10] were 0.755, 0.844 and -0.0346, respectively. Besides, the z-score in assay [8] was -0.068 (inactive).

Turning to `C=CCOC(=O)[C@@H]1[C@H]2C(=O)O[C@H](c3ccccc3)[C@H](c3ccccc3)N2[C@H](c2ccc(OCCOC(=O)[C@@H]3C[C@@H]4C(=O)N[C@@H](Cc5ccccc5)C(=O)N4[C@@H]3c3ccc(O)cc3)cc2)[C@@]12C(=O)Nc1ccc(I)cc12`, the composite z-score is -0.219 in [1]; 0.602 in assay [2]; -0.0944 in assay [3]; 0.302 in assay [4]; 0.825 in assay [5]; 0.612 in [6]. The composite z-score in [7] amounted to 1.14; in assay [9] it was 0.11; in [10], 0.238. Moreover, the z-score in [8] was 1.42 (inactive).

Regarding `C=CCOC(=O)[C@H]1[C@@H]2C(=O)O[C@@H](c3ccccc3)[C@@H](c3ccccc3)N2[C@@H](c2ccc(OCCOC(=O)[C@@H]3C[C@@H]4C(=O)N[C@@H](CCCC[N+](C)(C)C)C(=O)N4[C@@H]3c3ccc(O)cc3)cc2)[C@]12C(=O)Nc1ccccc12`, the composite z-score is -0.518 in [1]; 0.964 in assay [2]; -0.0503 in [3]; 0.439 in assay [4]; 0.459 in assay [5]; 0.206 in assay [6]. Further, the results for the composite z-score in assay [7], in [9] and in [10] were 1.15, -0.367 and -0.0618, respectively. In addition, in assay [8], the z-score was 0.277 (inactive).

For the molecule `COCCOC(=O)N1C(=O)[C@@]2(c3cc(C#CC4(O)CCCCCC4)ccc31)[C@H](c1ccc(O)cc1)N1[C@H](c3ccccc3)[C@H](c3ccccc3)OC(=O)[C@H]1[C@@H]2C(=O)Nc1nc2ccccc2s1`, the composite z-score in [1] is 1.87; in assay [2] it was 0.186; in [3], -0.045; in [4], 0.769; in [5] it was 1.15; in assay [6] it was 1.15. Also, the composite z-score is 1.02 in [7], 2.31 in [9] and 0.468 in assay [10]. In [8], the z-score is 1.41 (inactive).
